Molecules are shown by their SMILES. Unmarked numbers belong to inactive results. The rule behind the calls is not given here.

Sequence of Botulinum neurotoxin type A (Clostridium botulinum) (P0DPI0 whole entry, looked up): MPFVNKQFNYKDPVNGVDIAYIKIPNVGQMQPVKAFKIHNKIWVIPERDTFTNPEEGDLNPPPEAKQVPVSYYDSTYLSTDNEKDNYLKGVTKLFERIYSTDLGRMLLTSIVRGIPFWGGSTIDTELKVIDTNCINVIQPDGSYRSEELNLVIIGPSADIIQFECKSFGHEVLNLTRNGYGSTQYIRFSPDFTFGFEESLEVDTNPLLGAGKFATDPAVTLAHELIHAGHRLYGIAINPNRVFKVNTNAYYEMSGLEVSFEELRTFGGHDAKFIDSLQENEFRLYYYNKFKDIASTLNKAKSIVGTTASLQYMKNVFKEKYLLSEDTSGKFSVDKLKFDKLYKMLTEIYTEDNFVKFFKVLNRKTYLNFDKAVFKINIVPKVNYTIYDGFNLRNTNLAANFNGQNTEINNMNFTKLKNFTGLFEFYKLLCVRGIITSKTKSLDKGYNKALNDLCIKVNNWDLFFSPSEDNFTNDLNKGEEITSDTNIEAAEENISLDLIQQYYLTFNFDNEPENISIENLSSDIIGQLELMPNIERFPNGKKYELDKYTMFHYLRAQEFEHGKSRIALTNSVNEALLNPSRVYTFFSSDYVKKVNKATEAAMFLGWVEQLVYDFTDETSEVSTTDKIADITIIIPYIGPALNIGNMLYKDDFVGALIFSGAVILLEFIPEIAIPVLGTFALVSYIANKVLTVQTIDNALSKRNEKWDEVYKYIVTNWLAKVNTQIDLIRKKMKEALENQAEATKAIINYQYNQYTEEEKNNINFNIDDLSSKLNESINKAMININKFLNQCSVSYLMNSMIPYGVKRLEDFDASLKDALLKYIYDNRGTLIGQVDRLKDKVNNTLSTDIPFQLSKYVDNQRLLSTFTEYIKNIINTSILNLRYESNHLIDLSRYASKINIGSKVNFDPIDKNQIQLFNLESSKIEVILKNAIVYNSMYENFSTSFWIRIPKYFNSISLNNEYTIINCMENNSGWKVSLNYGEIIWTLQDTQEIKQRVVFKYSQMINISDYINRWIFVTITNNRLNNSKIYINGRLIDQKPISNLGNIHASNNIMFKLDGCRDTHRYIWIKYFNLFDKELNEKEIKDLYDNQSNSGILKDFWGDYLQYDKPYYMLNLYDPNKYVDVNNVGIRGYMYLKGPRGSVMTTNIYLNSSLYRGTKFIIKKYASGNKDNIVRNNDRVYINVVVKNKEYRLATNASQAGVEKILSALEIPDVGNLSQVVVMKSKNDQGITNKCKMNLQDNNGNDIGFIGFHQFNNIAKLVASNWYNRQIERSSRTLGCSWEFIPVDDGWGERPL

The first experiment relates to Botulinum neurotoxin type F light chain protease (Clostridium botulinum). Description: Clostridium botulinum type F light chain protease inhibitors, microsphere substrate cleavage, validation (AID 588459). The settings on record: multiplex microsphere protease substrate cleavage assay, flow cytometry; at 10 µM; hits give high values. (In general: A flow cytometer gives signals particle by particle.)
A word on the inhibition: it is the change of the read-out against control, counted positive when it falls. Regarding `COc1ccc2cc(-c3nc4ccccc4n3C)c(=O)oc2c1`, the inhibition is 2%.
Still for that read-out and setting: with `COc1cc2c(cc1OC)CN(C(=O)c1ccc(S(=O)(=O)N(C)c3ccccc3)cc1)CC2` the figure was 0.9%; with `COC(=O)c1ccc(C(=O)OC)c(NC(=O)C(C)C)c1`, -0.3%.
On the same count and under the same terms, in the case of `Cc1cccc(C(=O)c2cccc(C)c2)c1` it was -4.8%; in that of `CCO/C([O-])=N/c1c[n+](N2CCOCC2)no1`, 0.3%; in that of `COc1ccc(C(C)=O)c2c1OCCO2`, 2.3%.
The same measure, in the same setting: in the case of `COC(=O)c1[nH]c2ccc(F)cc2c1NC(=O)C1=COCCO1` it was 0%; in that of `CC(=O)N/C(=C/c1ccc2c(c1)OCO2)C(=O)NCCO`, 3.7%; in that of `CC(C)c1ccc2[nH]c3c(c2c1)CCCC3=O`, 0.3%.
`COc1ccc(C(=O)NCCC2=CCCCC2)cc1[N+](=O)[O-]`: the inhibition is -5.9%.
On the same count and under the same terms, in the case of `Cc1coc2c1c(C)cc1oc(=O)c(Cc3ccccc3)c(C)c12` it was 1.9%; in that of `COc1cc(C(=O)Nc2cccc(-c3nnc(-c4ccco4)o3)c2)ccc1OC(C)=O`, 3.1%.
On the same count and under the same terms, with `CN(C)CCOc1ccccc1Cc1ccccc1` the figure was 19.8%.
Same read-out and setting: with `O=C(CCC(=O)c1cccs1)c1cccs1` the figure was 3.2%; with `COc1ccc2cc([C@H](C)C(=O)O)ccc2c1`, 0.3%.
On to `Cc1ccccc1NC(=O)C1c2ccccc2Oc2ccccc21`, for which the inhibition is 0.4%.
For `CCn1c2ccccc2c2cc(CC(N)=O)ccc21`, the inhibition is -5.5%.
On the same count and under the same terms, with `O=C(N1CCCC1)C12CC3CC(C1)CC(C(=O)N1CCCC1)(C3)C2` the figure was -1.6%; with `O=C(NCCCCCc1nc2ccccc2[nH]1)c1ccccc1Cl`, 1.4%; with `Nc1cnn(C2OC(CO)C(O)C2O)c(=O)n1` (stereo not drawn), 0.5%.
Still for that read-out and setting: in the case of `COc1ccc(-c2onc(C)c2-c2ccc(C(=O)OC(C)C)o2)c(O)c1` it was 1.1%; in that of `O=C(/C=C/c1ccccc1)NC(=O)c1ccccc1O`, -4.2%.
Still for that read-out and setting: in the case of `COc1cc2c(cc1OC)C(C)=NC1(CCCCC1)C2` it was 9.8%.

The next experiment concerns the target Botulinum neurotoxin type A (Clostridium botulinum) (UniProt P0DPI0). Description: BoNT/A light chain protease inhibitors, biochemical, multiplex microsphere flow cytometry, validation set (AID 588460). Conditions: at 10 µM, hits give high values.
As to `Nc1nc(Cl)nc2c1ncn2[C@@H]1O[C@H](CO)[C@@H](O)[C@H]1O`, the inhibition was 0.5%.
Same read-out and setting: in the case of `N/C(=N\OC(=O)c1cccc(Br)c1)c1ccncc1` it was 0.4%; in that of `O=C(O)CCn1cnc2ccccc2c1=O`, 0.3%.
Still for that read-out and setting: with `NC(N)=N/N=C/c1ccc(OS(=O)(=O)c2ccccc2)cc1` the figure was -1.5%; with `Oc1[nH]c2ccccc2c1C1=NCCCC1`, -0.1%; with `O=C(NCC1CCCCN1)c1cc(OCC(F)(F)F)ccc1OCC(F)(F)F` (stereo not drawn), -0.3%.
Still for that read-out and setting: in the case of `CC(C)OC(=O)C1C(=O)CC(C)(O)C(C(=O)OC(C)C)C1c1cccc(O)c1` (stereo not drawn) it was -0.2%; in that of `COC(=O)c1[nH]c2ccccc2c1NC(=O)CN1CCN(C/C=C/c2ccccc2)CC1`, -1.4%; in that of `O=C(C1CCCCC1)N1CC(=O)N2CCc3ccccc3C2C1` (stereo not drawn), -1.1%.
Take `COC1CCCCC1Nc1ccc(C)c(C)c1` (stereo not drawn): the inhibition was -0.1%.
For `COc1ccc2[nH]c(=O)c(CNC3CCCCC3)cc2c1`, the inhibition is 0.9%.
The same measure, in the same setting: with `O=C(N1CCCCC1)C1(c2ccccc2)CCOCC1` the figure was 1.3%; with `C#CCN1C(=O)C(O)(c2c(C)[nH]c3ccccc23)c2ccccc21` (stereo not drawn), 0.5%; with `Cc1nc(-c2coc3c(CN(C)C)c(O)ccc3c2=O)cs1`, -0.6%.
Same read-out and setting: in the case of `CCOC(=O)N1CCc2[nH]c3ccc(C)cc3c2C1` it was -1.6%; in that of `O=C(Nc1ccc(N2CCOCC2)cc1)c1ccc(-c2ccccc2[N+](=O)[O-])o1`, -0.9%; in that of `CC1(C)CC(CC(=O)Nc2nccs2)(c2ccccc2)CCO1` (stereo not drawn), 0.5%.
On the same count and under the same terms, in the case of `COc1ccc2cc(-c3nc4ccccc4n3C)c(=O)oc2c1` it was 1.8%; in that of `COc1cc2c(cc1OC)CN(C(=O)c1ccc(S(=O)(=O)N(C)c3ccccc3)cc1)CC2`, 0.6%; in that of `COC(=O)c1ccc(C(=O)OC)c(NC(=O)C(C)C)c1`, -1.3%.
On to `Cc1cccc(C(=O)c2cccc(C)c2)c1`, for which the inhibition was -0.8%.
Still for that read-out and setting: in the case of `CCO/C([O-])=N/c1c[n+](N2CCOCC2)no1` it was 0.5%.
Same read-out and setting: in the case of `COc1ccc(C(C)=O)c2c1OCCO2` it was -2.8%; in that of `COC(=O)c1[nH]c2ccc(F)cc2c1NC(=O)C1=COCCO1`, 0.8%; in that of `CC(=O)N/C(=C/c1ccc2c(c1)OCO2)C(=O)NCCO`, 0.6%.

The values are drawn from PubChem BioAssay.
